# Assay results as given in the GenesisPotency data set.
# Among all 370,000 compounds or so, about 1,100 (0.3%) were called active. Not shown: some 1% with an inconclusive outcome. The call rests on the fitted dose curve; in most records, active means well fitted activation curve with a large enough effect; inconclusive means small, poorly fitted or top-dose-only effect; inactive means flat fitted curve, though single readings scatter. Shown is part of a subset that was picked to be rich in actives.
# Target: T1, Relaxin receptor 1, Homo sapiens (UniProt Q9HBX9)
# T1 sequence (whole entry): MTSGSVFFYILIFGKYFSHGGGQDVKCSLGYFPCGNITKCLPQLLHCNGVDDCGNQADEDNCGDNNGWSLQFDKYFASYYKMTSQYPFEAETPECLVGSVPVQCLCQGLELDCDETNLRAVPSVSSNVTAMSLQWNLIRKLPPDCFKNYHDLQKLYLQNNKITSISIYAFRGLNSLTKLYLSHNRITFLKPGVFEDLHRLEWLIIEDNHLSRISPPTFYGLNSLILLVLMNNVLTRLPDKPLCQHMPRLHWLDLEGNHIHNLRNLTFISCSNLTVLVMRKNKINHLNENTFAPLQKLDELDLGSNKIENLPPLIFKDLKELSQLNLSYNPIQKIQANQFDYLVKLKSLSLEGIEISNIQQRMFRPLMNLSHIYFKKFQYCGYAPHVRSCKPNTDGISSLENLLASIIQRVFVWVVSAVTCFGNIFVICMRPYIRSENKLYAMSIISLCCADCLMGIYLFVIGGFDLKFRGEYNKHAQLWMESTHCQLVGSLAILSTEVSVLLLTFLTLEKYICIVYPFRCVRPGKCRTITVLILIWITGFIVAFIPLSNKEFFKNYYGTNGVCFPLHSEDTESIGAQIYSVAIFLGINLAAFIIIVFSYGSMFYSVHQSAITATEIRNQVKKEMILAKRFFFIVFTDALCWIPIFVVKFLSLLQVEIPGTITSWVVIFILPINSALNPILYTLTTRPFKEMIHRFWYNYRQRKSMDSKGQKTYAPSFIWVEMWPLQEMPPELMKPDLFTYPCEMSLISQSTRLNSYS
# Test: qHTS Assay for Agonists of the Relaxin Receptor RXFP1
row,Structure (SMILES),outcome
1,CCCC[N+](CCCC)(CCCC)CCCC.Nc1ncnc2c1ncn2[C@@H]1O[C@H](COS(=O)(=O)[O-])[C@@H](O)[C@H]1O,active
